Records with an inconclusive call do not appear. Active and inactive are the calls of the source. Unless noted, calls come from the whole dose curve; as a rule, active = well fitted curve in the direction sought with a large enough effect; inconclusive = small, poorly fitted or top-dose-only effect, or another doubt; inactive = no such curve, though single readings can be large; an effect the other way counts as inactive or inconclusive.
Experiments:
[1] = molecular target: Lysosomal acid glucosylceramidase (Homo sapiens) (UniProt P04062); assay: Glucocerebrosidase-p2 (AID 348; in the data active = potency below about 10 µM; note: potency is the fitted concentration of half-maximal effect); conditions: purified GBA, blue fluorogenic substrate, 40 min
Method in brief: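 Compounds titrated from 0.6 nM upwards against 0.2 nM enzyme in pH 5.9 citric acid/KH2PO4, taurocholate, tween-20; blue fluorogenic substrate 80 uM, 40 min room temperature, stopped and read Ex 365/Em 440 for AC50.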

[2] = AP1 Signaling Pathway (AID 357; active = well fitted curve in either direction with a large enough effect, not every such curve was filed as active;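 note: ME-180 reporter cells stimulated with EGF at its EC50 level; % is set by controls: 0 for no effect and ±100 for the full control effect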); conditions: ME-180 AP-1-bla reporter, EGF-induced, beta-lactamase ratio, 5 h; at 7.69 µM (top of the series) unless noted
Method in brief: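 Modulation of EGF-driven AP-1 transcription was assessed with a beta-lactamase reporter in ME-180 cells. Compound and EC50 EGF were co-incubated 5 hours at 37 °C before 2.5-hour CCF4 loading at room temperature and dual-emission reading.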

[3] = molecular target: Cytochrome P450 1A2 (Homo sapiens) (UniProt P05177); assay: p450-cyp1a2 (AID 410; calls by dose curve; note: potency is the fitted concentration of half-maximal effect); conditions: recombinant CYP1A2, luciferin-ME demethylation, luminescence; series mostly up to 57 µM
Method in brief: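 Human CYP1A2 (20nM) demethylated Luciferin-ME at its Km (100uM) in 100mM KPO4. After 10 min compound preincubation, NADPH regeneration ran the reaction 60 min at room temperature. Luciferin was read by luminescence, normalized to 57 uM furafylline.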

[4] = NFAT Signaling Pathway (AID 444; active = well fitted curve in either direction with a large enough effect, not every such curve was filed as active;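 note: carbachol stimulus at about its EC50 of 1 µM final; % is set by controls: 0 for no effect and ±100 for the full control effect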); conditions: Jurkat NFAT-bla M1, carbachol, beta-lactamase ratio, 5 h; at 7.69 µM (top of the series) unless noted
Method in brief: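 Read-out: CCF4 FRET ratio (460 nm/530 nm) after 1 h RT dye loading, used for %activity and AC50 from titration series. Cells: Jurkat NFAT-β-lactamase/M1 line, treated with compound plus 1 uM carbachol for 5 h, 37 °C.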

[5] = Stat Signaling Pathway (AID 446; active = well fitted curve in either direction with a large enough effect, not every such curve was filed as active;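 note: ME-180 cervical cancer cells given 40 pM IL-6 alongside compound; SIE-controlled beta-lactamase reporter measured as 460/530 nm FRET emission ratio; % is set by controls: 0 for no effect and ±100 for the full control effect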); conditions: ME-180 SIE beta-lactamase reporter, IL-6 stimulated, 5 h; at 7.69 µM (top of the series) unless noted
Method in brief: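 ME-180 SIE-bla cells; overnight plating; cpd + IL-6 40 pM, 5 h, 37 C; LiveBLAzer 2.5 h RT; 460/530 nm emission ratio. Normalized to 300 pM IL-6 and 125 nM JAK inhibitor controls.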

[6] = molecular target: Glucocorticoid receptor (Homo sapiens) (UniProt P04150); assay: GR-GFP Redistribution (AID 450;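 active = compounds whose dose series gives a full or clear partial fitted curve of increased nuclear translocation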; note: potency is the fitted concentration of half-maximal effect); conditions: U2OS GR-GFP nuclear translocation, laser cytometry, 2 h
[7] = molecular target: Glucocorticoid receptor (Homo sapiens) (UniProt P04150); assay: GR-EFC Redistribution (AID 451; calls by dose curve; note: potency is the fitted concentration of half-maximal effect); conditions: CHO-K1 GR-EFC translocation, beta-gal luminescence, 2 h
Method in brief: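 Translocation of GR-ED fusion to nuclear EA restores b-gal, read by luminescence after 1 h room-temperature detection. Engineered CHO-K1 biosensor cells, 1,000/well, exposed 2 h at 37 C to titrations up to 46 uM final.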

[8] = molecular target: Mitogen-activated protein kinase 10 (Mus musculus) (UniProt Q61831); assay: JNK3 AlphaScreen Assay (AID 530; active = well fitted curve in either direction with a large enough effect, not every such curve was filed as active;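 note: kinase came from lysate of stimulated human HepG2 cells; signal reports phosphorylation of biotinylated GST-cJun 1-79 at Ser73 with 10 µM ATP; % is set by controls: 0 for no effect and ±100 for the full control effect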); conditions: JNK3 lysate, c-Jun phosphorylation; series mostly up to 57.1 µM
Method in brief: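 Room-temperature AlphaScreen kinase assay; pre-activated HepG2 lysate as JNK3 source, biotin-GST-cJun(1-79) substrate, 10 uM ATP, compound 15 min preincubation.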

[9] = molecular target: 3',5'-cyclic-AMP phosphodiesterase 4B (Homo sapiens) (UniProt Q07343); assay: qHTS Assay for Inhibitors of PDE-IV (AID 607; active = well fitted activation curve with a large enough effect in the main read-out, with a control signal flat, not every such curve was filed as active; note: % of control where 0% means no effect); conditions: HEK293 ACTOne CNG channel cells, membrane potential fluorescence; series mostly up to 22.9 µM
Method in brief: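 ACTOne HEK293 cells carry a modified cAMP-gated CNG channel and express endogenous PDE4; plated 1000 cells/well, compounds up to 22.9 uM final. Membrane-potential dye fluorescence (ex 535/em 590) was read; parental cells received 10 uM forskolin + 100 uM RO 20-1724.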

[10] = molecular target: Cytochrome P450 3A4 (Homo sapiens) (UniProt P08684); assay: qHTS Assay for Activators of Cytochrome P450 3A4 (AID 885); conditions: recombinant CYP3A4, Luciferin-PPXE luminescence, 60 min; series mostly up to 57.1 µM; note: nearly all actives have a fitted effect of over 65% in size
Method in brief: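 20nM CYP3A4 + 25uM Luciferin-PPXE (=KM), 200mM KPO4; cpd 10 min RT; NADPH regen, 60 min RT; stop w/ detection buffer, 20 min; luminescence. Normalized to 57 uM ketoconazole.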

[11] = molecular target: Cytochrome P450 2C19 (Homo sapiens) (UniProt P33261); assay: qHTS Assay for Inhibitors and Substrates of Cytochrome P450 2C19 (AID 899); conditions: recombinant CYP2C19, luciferin-H EGE luminescence; series mostly up to 57.1 µM; note: potency is the fitted concentration of half-maximal effect; nearly all actives have a fitted effect of over 60% in size
Method in brief: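 Reactions contain 5nM enzyme, 10uM Luciferin-H EGE (KM) and 50mM KPO4; compound preincubates 10 min at 37C, NADPH regeneration starts turnover for 60 min. Luminescence after detection reagent gives activity.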

[12] = Confirmation and Secondary Assay for Modulators of Hemoglobin Beta Chain Splicing at IVS2 654 locus (AID 910); conditions: HeLa EGFP-654 splicing reporter, GFP fluorescence, 48 h; series mostly up to 38.3 µM;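 note: HeLa cells stably carrying EGFP split by mutant beta-globin IVS2-654 intron; per-well total GFP intensity by laser scanning cytometry after 2-day treatment; % of control where 0% means no effect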
Method in brief: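 Readout: per-well total peak green fluorescence (488 nm ex, 500–520 nm em) from objects 5–250 µm, reflecting correct splicing of an EGFP-654 reporter. Compounds were applied for 2 days at 37 °C to overnight-plated HeLa EGFP-654 cells; controls were DMSO and 500 nM IVS2-654 PNA.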

[13] = Confirmation and Secondary Assay for Modulators of Hemoglobin Beta Chain Splicing at IVS2 705 locus (AID 930); conditions: HeLa EGFP-705 splicing reporter, GFP fluorescence, 48 h; series mostly up to 38.3 µM;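 note: HeLa cells stably expressing the EGFP-705 splicing reporter; GFP fluorescence per well restored by corrected splicing of the IVS2-705 intron in EGFP; % of control where 0% means no effect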
Method in brief: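 Secondary splice-site specificity test uses HeLa expressing CMV-driven EGFP interrupted by IVS2-705; cells were treated 2 days at 37C with 500 nM antisense PNA as positive control.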

[14] = molecular target: Ubiquitin carboxyl-terminal hydrolase 1 (Homo sapiens) (UniProt O94782); assay: Inhibitors of USP1/UAF1: Pilot qHTS (AID 504865); conditions: purified USP1/UAF1, Ub-rhodamine cleavage fluorescence; series mostly up to 54.9 µM;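 note: rhodamine fluorescence freed from ubiquitin-rhodamine substrate followed over time; top concentration of the series differs between compounds; % is set by controls: 0 for no effect and ±100 for the full control effect; nearly all actives have a fitted effect of over 35% in size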
Method in brief: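 In 50mM HEPES pH 7.8 containing 0.5mM EDTA, 1mM TCEP, 0.1 mg/ml BSA and 0.01% Tween-20, 1nM USP1/UAF1 is exposed to compound for 15 min, then Ub-Rho (150nM final) is added and fluorescence is read over time.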

[15] = Primary qHTS for small molecule stabilizers of the endoplasmic reticulum resident proteome: Secreted ER Calcium Modulated Protein (SERCaMP) assay (AID 1508630); conditions: SH-SY5Y GLuc-SERCaMP (Gaussia luciferase released on ER calcium loss) secretion, thapsigargin, luminescence; series mostly up to 38.4 µM; note: % is set by controls: 0 for no effect and ±100 for the full control effect
Method in brief: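 GLuc-SERCaMP-expressing SH-SY5Y cells, pretreated 16 h with compound, are challenged with thapsigargin to empty ER calcium stores; after 4 h, coelenterazine is added directly to the medium and luminescence is imaged.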

[16] = molecular target: Cytochrome P450 2D6 (Homo sapiens) (UniProt P10635); assay: qHTS Assay for Inhibitors and Substrates of Cytochrome P450 2D6 (AID 891); conditions: recombinant CYP2D6, luciferin-ME EGE luminescence; series mostly up to 57.1 µM; note: potency is the fitted concentration of half-maximal effect; nearly all actives have a fitted effect of over 60% in size
Method in brief: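 Human CYP2D6 (5 nM) with 30 uM Luciferin-ME EGE (at Km) in 100 mM KPO4, compound preincubated 10 min, then NADPH regeneration system for 60 min at room temperature. Luciferin read by luminescence; normalized to 1.43 uM quinidine.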

[17] = qHTS Assay for Identification of Small Molecule Agonists for Hypoxia Response Element Signaling Pathway (AID 914; active = well fitted activation curve with a large enough effect in the signal ratio, with a control signal flat, not every such curve was filed as active; the % refers to the signal ratio; note: potency is the fitted concentration of half-maximal effect; for activation: % of control where 0% means no effect); conditions: ME-180 (cervical carcinoma) HRE-bla reporter, beta-lactamase ratio, CoCl2, 17 h; activation: stronger effect = higher value
Method in brief: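 qHTS titration; ME-180 HRE-bla cells; EC50 CoCl2 co-treatment, 17 h at 37 degrees Celsius; CCF4 dye, ex 405nm, em 460nm and 530nm; %Activity from ratio; AC50.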

[18] = molecular target: Dual specificity protein kinase CLK4 (Homo sapiens) (UniProt Q9HAZ1); assay: qHTS Assay for Inhibitors of CDC-like Kinase 4 (ADP-FP Assay) (AID 1795); conditions: Transcreener ADP fluorescence polarization; series mostly up to 50 µM;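 note: recombinant human CLK4 phosphorylating RS repeat peptide at 1 µM ATP; % is set by controls: 0 for no effect and ±100 for the full control effect; nearly all actives have a fitted effect of over 60% in size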
Method in brief: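 Clk4 6.25 nM; RS peptide 100 uM; ATP 1 uM; 25 mM Tris pH 7.5, 10 mM MgCl2; 1 h reaction. ADP detected via antibody/orange tracer FP displacement; TG003 positive control.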

[19] = molecular target: Cytochrome P450 3A4 (Homo sapiens) (UniProt P08684); assay: qHTS Assay for Inhibitors and Substrates of Cytochrome P450 3A4 (AID 884); conditions: recombinant CYP3A4, Luciferin-PPXE luminescence; series mostly up to 57.1 µM; note: potency is the fitted concentration of half-maximal effect; nearly all actives have a fitted effect of over 50% in size
Method in brief: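 20 nM human CYP3A4 with 25 uM Luciferin-PPXE (at KM) in 200 mM KPO4, preincubated 10 min with compound; NADPH regeneration started a 60 min RT reaction. Luciferin detected by luminescence, normalized to 57 uM ketoconazole as full inhibition.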

Chain of Cytochrome P450 1A2 (Homo sapiens) (P05177 whole entry, looked up): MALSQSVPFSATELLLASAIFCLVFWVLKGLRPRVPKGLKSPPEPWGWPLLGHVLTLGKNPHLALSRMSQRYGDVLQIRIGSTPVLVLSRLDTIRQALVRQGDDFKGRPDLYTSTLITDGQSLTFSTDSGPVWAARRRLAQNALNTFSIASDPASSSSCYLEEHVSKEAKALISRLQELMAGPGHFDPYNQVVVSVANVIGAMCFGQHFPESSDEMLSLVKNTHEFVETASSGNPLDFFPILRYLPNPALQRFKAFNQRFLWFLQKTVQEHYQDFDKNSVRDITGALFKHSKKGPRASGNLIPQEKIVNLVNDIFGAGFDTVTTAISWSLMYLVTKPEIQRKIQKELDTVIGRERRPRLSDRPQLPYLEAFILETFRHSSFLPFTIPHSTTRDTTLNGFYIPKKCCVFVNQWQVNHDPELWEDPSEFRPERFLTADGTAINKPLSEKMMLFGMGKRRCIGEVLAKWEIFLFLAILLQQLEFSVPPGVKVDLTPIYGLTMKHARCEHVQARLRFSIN
Chain of Cytochrome P450 3A4 (Homo sapiens) (P08684 whole entry, looked up): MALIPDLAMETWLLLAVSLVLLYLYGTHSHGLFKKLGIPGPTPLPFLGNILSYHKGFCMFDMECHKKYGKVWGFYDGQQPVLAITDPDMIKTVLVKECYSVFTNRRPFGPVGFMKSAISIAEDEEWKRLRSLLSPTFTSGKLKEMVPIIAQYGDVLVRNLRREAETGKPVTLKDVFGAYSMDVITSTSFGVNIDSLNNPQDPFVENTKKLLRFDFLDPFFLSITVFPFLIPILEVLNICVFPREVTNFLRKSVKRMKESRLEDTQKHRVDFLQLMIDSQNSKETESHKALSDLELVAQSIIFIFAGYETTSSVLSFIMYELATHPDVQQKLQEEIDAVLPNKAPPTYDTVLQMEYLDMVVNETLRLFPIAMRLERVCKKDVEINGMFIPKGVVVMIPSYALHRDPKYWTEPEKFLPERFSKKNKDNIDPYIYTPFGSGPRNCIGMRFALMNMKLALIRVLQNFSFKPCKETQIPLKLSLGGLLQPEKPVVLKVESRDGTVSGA
Chain of 3',5'-cyclic-AMP phosphodiesterase 4B (Homo sapiens) (Q07343 whole entry, looked up): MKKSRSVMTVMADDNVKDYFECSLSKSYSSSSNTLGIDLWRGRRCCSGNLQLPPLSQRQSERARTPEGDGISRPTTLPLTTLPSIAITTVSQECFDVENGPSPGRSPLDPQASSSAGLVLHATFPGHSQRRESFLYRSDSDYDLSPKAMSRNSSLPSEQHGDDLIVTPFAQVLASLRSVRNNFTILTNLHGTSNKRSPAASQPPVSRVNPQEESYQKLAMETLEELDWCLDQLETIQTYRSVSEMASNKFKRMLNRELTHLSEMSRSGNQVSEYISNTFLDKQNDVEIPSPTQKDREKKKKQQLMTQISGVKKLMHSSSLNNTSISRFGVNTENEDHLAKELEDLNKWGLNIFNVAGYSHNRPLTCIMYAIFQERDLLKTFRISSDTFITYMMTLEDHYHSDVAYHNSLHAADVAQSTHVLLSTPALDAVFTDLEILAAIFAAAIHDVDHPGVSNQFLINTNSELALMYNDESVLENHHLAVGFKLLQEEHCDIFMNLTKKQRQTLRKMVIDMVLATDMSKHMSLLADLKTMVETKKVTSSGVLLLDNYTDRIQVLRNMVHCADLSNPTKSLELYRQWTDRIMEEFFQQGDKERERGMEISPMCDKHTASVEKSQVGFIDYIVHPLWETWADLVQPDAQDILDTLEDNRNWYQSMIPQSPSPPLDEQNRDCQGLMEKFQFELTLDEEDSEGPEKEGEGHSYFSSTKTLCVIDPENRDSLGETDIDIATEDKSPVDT
Chain of Glucocorticoid receptor (Homo sapiens) (P04150 whole entry, looked up, the tested form may be a part): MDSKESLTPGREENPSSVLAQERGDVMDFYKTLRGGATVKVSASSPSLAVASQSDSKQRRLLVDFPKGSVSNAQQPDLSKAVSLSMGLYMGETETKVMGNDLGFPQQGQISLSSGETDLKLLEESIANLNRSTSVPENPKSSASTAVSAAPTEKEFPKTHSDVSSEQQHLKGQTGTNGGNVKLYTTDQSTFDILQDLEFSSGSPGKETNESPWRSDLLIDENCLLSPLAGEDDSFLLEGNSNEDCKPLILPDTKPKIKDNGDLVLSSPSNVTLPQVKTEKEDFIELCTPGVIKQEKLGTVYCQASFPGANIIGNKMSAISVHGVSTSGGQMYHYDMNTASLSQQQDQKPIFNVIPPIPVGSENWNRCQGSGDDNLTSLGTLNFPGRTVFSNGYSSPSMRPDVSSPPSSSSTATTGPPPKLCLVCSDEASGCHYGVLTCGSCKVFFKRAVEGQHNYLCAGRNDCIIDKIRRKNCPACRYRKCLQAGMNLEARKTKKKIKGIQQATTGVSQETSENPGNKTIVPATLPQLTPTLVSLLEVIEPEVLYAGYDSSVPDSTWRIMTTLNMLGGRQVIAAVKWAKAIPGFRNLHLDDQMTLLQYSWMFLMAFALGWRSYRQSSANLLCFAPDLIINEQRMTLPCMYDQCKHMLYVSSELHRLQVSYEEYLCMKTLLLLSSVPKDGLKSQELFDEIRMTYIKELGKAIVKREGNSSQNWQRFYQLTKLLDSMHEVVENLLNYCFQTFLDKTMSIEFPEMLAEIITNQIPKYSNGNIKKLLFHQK
Chain of Cytochrome P450 2C19 (Homo sapiens) (P33261 whole entry, looked up): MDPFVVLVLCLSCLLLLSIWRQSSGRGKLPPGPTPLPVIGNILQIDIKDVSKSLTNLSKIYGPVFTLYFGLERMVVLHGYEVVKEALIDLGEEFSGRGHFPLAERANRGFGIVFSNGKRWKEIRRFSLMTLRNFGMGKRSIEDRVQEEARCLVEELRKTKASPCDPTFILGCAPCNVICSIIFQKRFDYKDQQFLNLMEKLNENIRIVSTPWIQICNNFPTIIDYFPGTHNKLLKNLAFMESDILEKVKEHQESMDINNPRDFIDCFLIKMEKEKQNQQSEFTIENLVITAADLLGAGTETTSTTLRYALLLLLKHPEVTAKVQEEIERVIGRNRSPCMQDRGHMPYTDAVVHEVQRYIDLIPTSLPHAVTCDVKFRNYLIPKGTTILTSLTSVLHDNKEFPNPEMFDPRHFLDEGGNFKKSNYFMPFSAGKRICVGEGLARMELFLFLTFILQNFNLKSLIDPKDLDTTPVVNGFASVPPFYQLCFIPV
Chain of Ubiquitin carboxyl-terminal hydrolase 1 (Homo sapiens) (O94782 whole entry, looked up): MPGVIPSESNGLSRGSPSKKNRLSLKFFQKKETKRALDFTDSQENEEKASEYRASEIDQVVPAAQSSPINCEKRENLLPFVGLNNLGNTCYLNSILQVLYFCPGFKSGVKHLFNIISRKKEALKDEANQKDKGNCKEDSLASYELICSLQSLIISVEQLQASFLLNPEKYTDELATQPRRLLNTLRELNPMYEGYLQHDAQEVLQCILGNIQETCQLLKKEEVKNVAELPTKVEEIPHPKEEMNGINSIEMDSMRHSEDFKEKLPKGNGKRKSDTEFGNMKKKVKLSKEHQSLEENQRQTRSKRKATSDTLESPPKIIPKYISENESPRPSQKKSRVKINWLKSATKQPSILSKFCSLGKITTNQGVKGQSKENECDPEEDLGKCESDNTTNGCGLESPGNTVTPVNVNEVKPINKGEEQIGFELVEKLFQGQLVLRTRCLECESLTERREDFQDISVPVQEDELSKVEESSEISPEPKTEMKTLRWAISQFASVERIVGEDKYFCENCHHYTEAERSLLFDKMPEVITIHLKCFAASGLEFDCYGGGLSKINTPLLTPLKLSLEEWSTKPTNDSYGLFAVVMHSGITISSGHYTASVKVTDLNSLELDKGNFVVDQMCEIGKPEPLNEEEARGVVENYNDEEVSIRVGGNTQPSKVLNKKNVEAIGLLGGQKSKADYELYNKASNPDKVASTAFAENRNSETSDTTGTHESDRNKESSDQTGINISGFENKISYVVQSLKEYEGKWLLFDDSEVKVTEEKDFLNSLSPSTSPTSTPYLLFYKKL
Chain of Lysosomal acid glucosylceramidase (Homo sapiens) (P04062 whole entry, looked up): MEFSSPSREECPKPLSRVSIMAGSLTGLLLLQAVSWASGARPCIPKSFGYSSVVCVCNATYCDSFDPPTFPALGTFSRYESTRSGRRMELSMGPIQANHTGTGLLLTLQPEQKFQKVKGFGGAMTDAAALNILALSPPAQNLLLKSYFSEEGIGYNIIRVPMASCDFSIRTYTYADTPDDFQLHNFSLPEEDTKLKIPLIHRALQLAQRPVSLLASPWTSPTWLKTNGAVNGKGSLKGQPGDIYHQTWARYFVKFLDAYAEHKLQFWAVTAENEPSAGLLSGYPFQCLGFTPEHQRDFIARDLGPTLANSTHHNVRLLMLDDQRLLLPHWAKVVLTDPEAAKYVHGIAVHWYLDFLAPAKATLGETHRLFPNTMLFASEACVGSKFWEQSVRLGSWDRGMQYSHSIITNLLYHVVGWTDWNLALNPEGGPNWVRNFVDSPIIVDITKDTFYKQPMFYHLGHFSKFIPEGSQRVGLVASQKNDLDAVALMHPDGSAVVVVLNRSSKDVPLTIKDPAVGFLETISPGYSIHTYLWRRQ
Chain of Dual specificity protein kinase CLK4 (Homo sapiens) (Q9HAZ1 whole entry, looked up): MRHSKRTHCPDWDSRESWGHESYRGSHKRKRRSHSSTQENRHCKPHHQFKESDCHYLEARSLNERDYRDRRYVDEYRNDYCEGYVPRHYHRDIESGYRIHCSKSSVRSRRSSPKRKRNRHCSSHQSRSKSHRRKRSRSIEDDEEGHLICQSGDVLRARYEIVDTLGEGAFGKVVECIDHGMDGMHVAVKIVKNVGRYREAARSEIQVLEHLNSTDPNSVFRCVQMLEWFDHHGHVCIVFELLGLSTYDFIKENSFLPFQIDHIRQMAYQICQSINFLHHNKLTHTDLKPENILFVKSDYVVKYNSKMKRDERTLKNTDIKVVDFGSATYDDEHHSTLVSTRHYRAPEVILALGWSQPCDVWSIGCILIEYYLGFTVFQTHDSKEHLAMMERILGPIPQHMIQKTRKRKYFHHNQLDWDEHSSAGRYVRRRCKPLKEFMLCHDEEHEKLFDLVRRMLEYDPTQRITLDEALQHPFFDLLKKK

N#Cc1cccc(-c2cc(-n3ccnc3)ncn2)c1
inactive: Potency [1] > 11.4 µM | activity change, negative = inhibition [2] 0.101% | activity change, negative = inhibition [4] 4.55% | activity, negative = inhibition [5] 10.7% | Potency [6] > 46 µM | Potency [7] > 46 µM | Potency [8] | Potency [9] | Potency [10] | Potency [12] | outcome [13] | Potency [14] | outcome [15]
active: Potency [3] 0.126 µM | Potency [11] 0.158 µM

CN(C)Cc1ccccc1-c1nccc(NC2CC2)n1
active: Potency [3] 1.58 µM | Potency [16] 0.631 µM
inactive: Potency [1] > 11.4 µM | activity change, negative = inhibition [2] -4.26% | activity change, negative = inhibition [4] 1.25% | activity, negative = inhibition [5] 5.09% | Potency [6] > 46 µM | Potency [7] > 46 µM | Potency [8] | Potency [9] | Potency [10] | Potency [12] | outcome [13] | Potency [14] | outcome [15]

Cc1ccccc1-c1cc(N(C)Cc2ccco2)ncn1
inactive: Potency [1] > 11.4 µM | activity change, negative = inhibition [2] 7.17% | activity change, negative = inhibition [4] -15.6% | activity, negative = inhibition [5] 8.71% | Potency [6] > 46 µM | Potency [7] > 46 µM | Potency [8] | Potency [9] | Potency [14] | outcome [15]
active: Potency [3] 3.98 µM | Potency [11] 6.31 µM

CCNc1ncc2nc(-c3ccccc3)c(=O)n(Cc3cccc(OC)c3)c2n1
inactive: Potency [1] > 11.4 µM | Potency [6] > 9.22 µM | Potency [7] > 46 µM | Potency [8] | Potency [10] | Potency [18] | Potency [14] | outcome [15]
active: Potency [17] 3.16 µM

COc1ccc2[nH]cc(CCNc3ccnc(-c4ccccc4C)n3)c2c1
inactive: activity change, negative = inhibition [2] -8.02% | activity change, negative = inhibition [4] 8.54% | activity, negative = inhibition [5] -1.84% | Potency [6] > 46 µM | Potency [7] > 46 µM | Potency [8] | Potency [9] | Potency [10] | Potency [18] | Potency [14] | outcome [15]
active: Potency [3] 0.316 µM | Potency [19] 3.16 µM | Potency [16] 2.51 µM | Potency [11] 2.51 µM

Cc1ccccc1-c1nccc(-n2ccnc2)n1
active: Potency [3] 0.0794 µM
inactive: Potency [1] > 11.4 µM | activity change, negative = inhibition [2] 5.77% | activity change, negative = inhibition [4] -8.66% | activity, negative = inhibition [5] 12.8% | Potency [6] > 46 µM | Potency [7] > 46 µM | Potency [8] | Potency [9] | Potency [10] | Potency [12] | activation [17] -1.43% | outcome [13] | Potency [14] | outcome [15]
